Source: PubChem
Pf Dd2 inh: qHTS Primary assay for Inhibitors of Plasmodium falciparum Dd2 growth in vitro. P. falciparum Dd2 growth, SYBR Green, 72 h. Potency, µM (titrated, usually from 28.9 µM), without a hit: top-dose activity, negative = inhibition, hits mostly inhibitors. 4.3% of 120,000 active. AID 1347417, 2020; active = well fitted inhibition curve with a large enough effect;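 note: plate controls were DMSO vehicle for no effect and reference drug for full effect; nearly all actives have a fitted effect of over 65% in size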
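Readout: SYBR Green fluorescence, 485 nm excitation, 535 nm emission, after ~16 h lysis at 37C. Before that, Dd2-infected red cells (2.5% hematocrit) grew 72 h with compound, 29 uM top final concentration.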
The depositor's hits bear a star; [ ] = dose if it differs, or a comment. This is one part of a sample in which hits are shown more often than they occur. Potency is the fitted concentration of half-maximal effect.

Screening Cc1nn(C)c(C)c1CN(Cc1cnc(N2CCCCC2)nc1)C1CC1 returned Pf Dd2 inh -26%.
`COc1ccc(C2Cn3nnc(C(=O)N4CCC(C(=O)NCCc5ccccc5)CC4)c3CO2)cc1` (stereo not given) gave Pf Dd2 inh -13%.
`COc1ccc(-c2nnc3n2CCN(C(=O)Cc2ccc(F)cc2)C3)cc1` gave Pf Dd2 inh -21%.
CCOC(=O)c1ccc(NC(=O)C2CCCN(c3cnccn3)C2)cc1 (stereo not given) was read as Pf Dd2 inh -11%.
O=C(NCc1ccccn1)c1ccc2c(c1)n(Cc1cccc(F)c1)c(=O)c1ccnn12 was read as Pf Dd2 inh 5µM*.
`COc1cccc(OCc2nc3c(n2Cc2ccccc2)C(=O)N(CCOc2ccccc2)CCN3)c1` gave Pf Dd2 inh -19%.
Screening COc1ccc(CNc2ncnc3c2CN(c2ccc(OC)cc2)C(=O)CN3C)cc1 returned Pf Dd2 inh -2%.
For COc1cccc(CC(=O)N2CCC[C@H]2C(=O)N2CCCCCCNC(=O)CC2)c1 the results were Pf Dd2 inh 12%.
CC(NC(=O)c1cc(-c2ccc(F)cc2)cn1C)c1ccccn1 (stereo not given) was read as Pf Dd2 inh inactive.
For COCCCNC(=O)C1CCN(Cc2cc3ccccc3n2Cc2ccccc2C)CC1 the results were Pf Dd2 inh -16%.
CCOc1ccc(C(=O)N2CCC3(CCNC(=O)CC3)CC2)cc1 was read as Pf Dd2 inh -22%.
For CCn1nc(C)c(CCC(=O)NC2CCCc3c2[nH]c2ccccc32)c1C (stereo not given) the results were Pf Dd2 inh -24%.
Screening COc1ccc(CC(=O)NC2CCN(c3cc(-c4ccc(F)cc4)[nH]n3)CC2)cc1OC returned Pf Dd2 inh inactive.
Screening Cc1ncccc1OC1(C(=O)NCc2n[nH]c3c2CCC3)CCNCC1 returned Pf Dd2 inh 8%.
Screening COc1ccc(-c2[nH]ncc2CN2CC[C@H]3CC[C@@H](C2)N3)cc1 returned Pf Dd2 inh -10%.
For COc1ccc(C(=O)NCC(=O)N2CCCCCCNC(=O)CC2c2ccccc2)c(OC)n1 (stereo not given) the results were Pf Dd2 inh 8.9µM*.
`CCCOc1ccc(C2c3c(-c4ccccc4O)n[nH]c3C(=O)N2CCc2ccccc2)cc1OCC` (stereo not given) gave Pf Dd2 inh 4.5µM*.
Screening O=C(c1ccccc1F)N1CCC2(CC1)Cc1ccccc1NC2=O returned Pf Dd2 inh 7%.
CCC(=O)N(C1CCOCC1)C1CCN(Cc2ccc(C)o2)CC1 was read as Pf Dd2 inh 18%.
Cc1ccc(C(=O)N2CCc3nc(C4CC4)nc(-c4ccc(Cl)cc4)c3CC2)cc1 was read as Pf Dd2 inh -15%.
Screening Fc1cccc(Cc2noc(-c3nc(-c4ccc5c(c4)OCO5)no3)n2)c1 returned Pf Dd2 inh -4%.
For CCOc1ccc2oc(=O)cc(CN3CCN(c4ccccc4)CC3)c2c1 the results were Pf Dd2 inh inactive.
For Cc1ccc(C)c(N2CCN(CCCNC(=O)c3cnn(-c4ccccc4Cl)c3C3CCN(C(=O)OC(C)(C)C)CC3)CC2)c1 the results were Pf Dd2 inh 2.2µM*.
Screening Cc1ccc(/C=C/c2onc(C)c2S(=O)(=O)N2CCC(C(=O)N3CCN(c4cc(C)ccc4C)CC3)CC2)cc1 returned Pf Dd2 inh 8.9µM*.
Screening Cc1ccccc1-c1nc(Cn2ccnc2C(C)C)c(C)o1 returned Pf Dd2 inh 11µM*.
CC(C)c1nc2c(c(-c3ccc(O)cc3)n1)CN(C(=O)C1CC1)CC2 was read as Pf Dd2 inh inactive.
Screening CCN(CC)CCNC(=O)Cn1ncc2c3ccccc3n(Cc3ccc(Cl)cc3)c2c1=O returned Pf Dd2 inh 5µM*.
Screening O=C(c1ccccc1F)N1CCC2(CC1)CCN(CCc1ccccc1)c1ccccc1O2 returned Pf Dd2 inh inactive.
COc1ccc(-c2cc(N3CCC(NC(=O)c4cc(F)ccc4Cl)CC3)n[nH]2)cc1 was read as Pf Dd2 inh -11%.
For Cc1cc(CNC(=O)c2cc(-c3ccccc3)cc3c2OCCN3C)no1 the results were Pf Dd2 inh inactive.
`CCc1c(C)sc2c1CCN(C(=O)Nc1ccccc1C(=O)OC)C2c1ccc(OC)cc1` (stereo not given) gave Pf Dd2 inh -8%.
CN1CCCCCC(O)c2cc(C(=O)NC3CCN(Cc4ccccc4)CC3)ccc21 (stereo not given) was read as Pf Dd2 inh -6%.
`CC1CCN(C(=O)C[C@@H]2c3nc(NC(=O)c4ccco4)sc3C[C@@H]3[C@](C)(CO)[C@H](O)CC[C@]32C)CC1` gave Pf Dd2 inh -3%.
Screening COc1cccc(N2CC(C(=O)NCC(F)F)NC2=O)c1 (stereo not given) returned Pf Dd2 inh -1%[44.1 µM].
